# The list is not random: actives were taken first. Their share in the collection is about 3%.
# KAT2A inh: GCN5L2 (KAT2A) acetyltransferase inhibition; Q92830; GCN5L2 HAT assay, ThioGlo1 CoA-SH fluorescence; Potency, µM (highest dose often 58.9 µM), for inactives: at the highest dose activity change, negative = inhibition, usual class: inhibitors; actives 0.21% (n = 390,000)
# Target sequence (Q92830 whole entry, looked up): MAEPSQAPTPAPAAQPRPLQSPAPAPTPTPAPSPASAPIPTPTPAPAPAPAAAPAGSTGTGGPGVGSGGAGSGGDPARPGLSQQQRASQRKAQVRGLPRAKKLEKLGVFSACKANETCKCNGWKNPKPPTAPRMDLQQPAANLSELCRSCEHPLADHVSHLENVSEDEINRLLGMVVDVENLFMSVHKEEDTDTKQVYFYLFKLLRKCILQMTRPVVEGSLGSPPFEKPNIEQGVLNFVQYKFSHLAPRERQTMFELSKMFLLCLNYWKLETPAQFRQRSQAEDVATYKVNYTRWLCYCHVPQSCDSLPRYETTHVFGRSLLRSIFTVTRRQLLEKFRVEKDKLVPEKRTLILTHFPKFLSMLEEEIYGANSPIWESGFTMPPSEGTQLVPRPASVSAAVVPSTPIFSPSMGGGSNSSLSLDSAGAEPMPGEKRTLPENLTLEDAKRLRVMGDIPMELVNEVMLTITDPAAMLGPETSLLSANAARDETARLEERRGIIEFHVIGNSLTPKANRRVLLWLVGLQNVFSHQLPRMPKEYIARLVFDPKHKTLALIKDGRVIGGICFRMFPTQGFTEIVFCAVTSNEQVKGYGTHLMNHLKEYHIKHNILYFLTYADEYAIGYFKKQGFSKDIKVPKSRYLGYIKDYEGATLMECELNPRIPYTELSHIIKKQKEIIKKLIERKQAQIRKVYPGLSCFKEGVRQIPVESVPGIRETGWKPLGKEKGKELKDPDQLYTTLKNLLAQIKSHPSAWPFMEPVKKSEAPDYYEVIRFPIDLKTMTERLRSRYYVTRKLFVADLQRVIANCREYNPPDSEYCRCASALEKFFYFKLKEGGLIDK
#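 Enzyme at 20nM final was mixed with library compounds for 15 min at room temperature. Peptide H3(1-25) at 75uM, acetyl-CoA at 70uM and ThioGlo1 at 50uM were then added. Plates were read immediately and after 20 min (Ex340nm/Em540nm).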
# VDR inh: vitamin D3 receptor (human) inhibition | P11473 | VDR-SRC2-3 peptide fluorescence polarization, 2 h | Potency, µM, for the others: max response, negative = inhibition, actives largely listed as inhibitors | actives 0.93% (n = 400,000)
#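 Inhibition of the VDR/SRC2-3 peptide interaction is quantified by fluorescence polarization. Compounds (23 nl, pintool) incubate with the reagents for 2 hours at ambient room temperature.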
# PLK1 PBD block: blocks phosphopeptide binding to human PLK1 polo-box domain | P53350 | Plk1 PBD binding of FITC phosphopeptide, fluorescence polarization | Potency, µM, for inactives: max response, negative = inhibition, most hits filed as inhibitors | actives 2.8% (n = 360,000); note: series mostly up to about 57 µM; nearly all actives have a fitted effect of over 65% in size
# 12-LOX inh: blocks human arachidonate 12S-lipoxygenase | P18054 | purified 12hLO, xylenol orange hydroperoxide absorbance | Potency, µM (series often up to 108 µM), without a hit: at the top dose activity change, negative = inhibition, actives largely listed as inhibitors | actives 1.1% (n = 580,000)
#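 Purified human 12hLO (150 nM final) in 25 mM Hepes, 0.01% Triton X-100, pH 7.0 was preincubated 15 min at room temperature with compound. Then 40 uM arachidonic acid was added, 30 min. Hydroperoxide was read by Fe-XO absorbance ratio 573/405 nm.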
# * hit, by the source's call; i = inactive; ? = inconclusive; · = not tested or not shown; [ ] = remark or other dose. Calls come from the whole dose curve; as a rule, active = well fitted curve in the direction sought with a large enough effect; inconclusive = small, poorly fitted or top-dose-only effect, or another doubt; inactive = no such curve, though single readings can be large; an effect the other way counts as inactive or inconclusive. % is set by controls: 0 for no effect and ±100 for the full control effect; potency is the fitted concentration of half-maximal effect.
SMILES,KAT2A inh,VDR inh,PLK1 PBD block,12-LOX inh
CCC(C)NC(=O)c1ccc(CNC(=O)NC(C)C)cc1 (stereo unspecified),·,·,·,22.8%
COc1ccc2cc(C3CC(c4cccs4)=NN3S(C)(=O)=O)c(Cl)nc2c1 (stereo unspecified),-13.1%,-27.9%,6.7µM*,-7.8%
Cc1ccc(C)c(NC(=S)NNC(=O)c2ccco2)c1,2.9%,-23.4%,18.9µM*,27.6%
Cc1ccc(N2N=C(c3ccc(F)cc3)CC2c2ccco2)cc1 (stereo unspecified),0.4%,?,-1.2%,25.1µM*
Cc1ccc(Cc2c(-c3ccc(C)cc3)nc3ccc(Br)cn23)cc1,·,·,-1.9%,10µM*
O=C(CN1CCc2ccccc2C1)N1N=C(c2ccco2)CC1c1cccs1 (stereo unspecified),·,·,·,18.3%
O=C(COC(=O)c1ccc(-c2ccccc2)s1)c1ccccc1,·,·,·,-2.4%
Cc1ccc(C)c(NS(=O)(=O)c2ccc(NC(=O)CSc3ccc(Cl)cc3)cc2)c1,-5.0%,-14.0%,23.8µM*,6.0%
Cc1cccc(NC(=O)Nc2c(C)n(C)n(-c3ccccc3)c2=O)c1,9.6%,?,23.8µM*,0.0%
C=CCNc1nc(-c2cccs2)c(CC(=O)O)s1,-3.5%,-11.3%,?,?
O=C(NCc1ccncc1)c1ccc(Oc2ccccc2)cc1,-10.5%,-26.1%,10.6µM*,-26.8%
Cn1ncc2c(c(SCc3ccc(Cl)cc3Cl)nn2C)c1=O,-12.7%,?,11.9µM*,?
COc1ccc(-n2nc3cc(C)c(N)cc3n2)cc1Cl,-3.3%,-21.3%,-12.5%,8.91µM*
Cc1ccc(Nc2nc3ccccc3o2)cc1F,-0.6%,?,2.99µM*,i
Cc1ccn2cc(-c3cccc(NC(=O)C(C)C)c3)nc2c1,-0.9%,-14.5%,21.2µM*,2.4%
CCOC(=O)c1oc2cc(OS(C)(=O)=O)ccc2c(=O)c1-c1ccc(OC)c(OC)c1,·,·,·,-16.0%
Cc1cc(N)ccc1N1CCCC1,?,70.8µM*,?,·
O=C(Oc1ccc2cc(-c3ccccc3)c(=O)oc2c1)c1ccco1,·,·,·,-8.6%
Cc1ccn(S(=O)(=O)c2ccc(C(C)(C)C)cc2)n1,·,-12.2%,-7.4%,0.0%
Cc1cc(C)nc(SC(C(=O)O)c2ccccc2)n1 (stereo unspecified),0.1%,14.5%,?,-0.5%
Cc1nc(COc2ccccc2C(=O)N2CCC(C)CC2)no1,·,·,·,42.9%
CC(Cl)C(=O)c1ccc2c(c1)CCN2C(=O)C1CC1 (stereo unspecified),-5.7%,28.7%,18.9µM*,-16.2%
Cc1ccc(NC(=S)N/N=C/c2c(C)[nH]c3ccccc23)cc1,-11.3%,6.6%,0.1%,31.6µM*
COc1c(C=O)c(O)cc2c1C(=O)c1ccccc1C2=O,?,7.08µM*,·,?
CC(C)n1c(=S)[nH]c2scc(-c3cccs3)c2c1=O,17.8µM*,7.9%,26.7µM*,?
SMILES,KAT2A inh,VDR inh,PLK1 PBD block,12-LOX inh
CCn1nc(C(=O)Nc2cccc(C(=O)Nc3ccncc3)c2)c2ccccc2c1=O,·,·,·,0.7%
CCOC(=O)CC(N)c1cc(OC)cc(OC)c1 (stereo unspecified),·,·,·,60.7%
C=CCOc1cccc(/C=N/NC(=O)C(=O)NCCCOC)c1,·,·,·,-8.2%
O=C(NCCc1ccccn1)c1cccc(Cl)c1,·,·,·,12.9%
Cc1ccccc1CS(=O)(=O)N1CCC(C(=O)Nc2c(C)n(C)n(-c3ccccc3)c2=O)CC1,·,·,·,-22.7%
CCCCCn1nc(C(=O)Nc2ccn(C)n2)c2ccccc2c1=O,·,·,·,15.1%
C=CCN(CC=C)C(=S)NC(=O)/C=C/c1ccc(C)cc1,-2.3%,0.0%,6.7%,-19.6%
Cc1ccccc1-n1nnnc1SCC(=O)N(Cc1ccco1)C1=CCCCC1,·,·,·,8.91µM*
COc1ccc(C(=O)NC2CCN(c3cc(-c4ccc(F)cc4)[nH]n3)CC2)c(OC)c1,·,·,·,10.1%
Cc1ccc(-c2cc(C(=O)OC(C)C(=O)NC(=O)NC3CCCC3)c3ccccc3n2)o1 (stereo unspecified),·,·,·,3.98µM*
Cc1ccc(Cc2c(-c3ccc(Cl)cc3)nc3cc(C)c(Br)c(C)n23)cc1,·,·,?,8.91µM*
Fc1ccc(OCc2nc3ccccc3s2)cc1,-9.6%,-15.2%,-21.4%,3.1%
CC(=O)NC1C(=O)N(CCOc2cccc(C)c2)c2ccc(C)cc21 (stereo unspecified),·,·,·,49.8%
Cc1ccsc1/C=C1/C(=O)NN(c2ccccc2)C1=O,-12.5%,-28.0%,-20.8%,-21.3%
O=C(Nc1cccc(-n2cccn2)c1)C1CCCN(Cc2cc3ccccc3[nH]2)C1 (stereo unspecified),?,?,21.2µM*,-18.3%
Cc1cccc(OCc2nnc(SCC(=O)c3cc(C)n(-c4cc(C)on4)c3C)o2)c1,·,·,·,7.3%
COC(=O)c1cc(-c2cccc(C)c2)nc2ccccc12,·,·,·,16.3%
CCOC(=O)C1CCN(Cc2cccc(Oc3ccccc3)c2)CC1,-4.2%,-10.8%,-1.1%,?
CC(CO)(CO)NC(=O)COc1cc(O)c2c(=O)cc(-c3ccccc3)oc2c1,·,·,·,-14.2%
N#CCCN1CCN(CCC#N)c2ccccc21,·,-12.5%,6.7%,28.2µM*
COc1ccc2c(C)c(CCC(=O)NCc3ccc(S(N)(=O)=O)cc3)c(=O)oc2c1C,·,·,·,3.9%
O=C(Nc1cc(Br)ccc1O)c1cc(-c2ccco2)on1,-16.4%,-7.6%,-8.9%,28.2µM*
Cc1cccc(NC(=O)CSc2nnc(-c3ccco3)c(-c3ccco3)n2)c1C,?,?,15µM*,·
O=[N+]([O-])c1ccc(S(=O)Cc2ccccc2)c([N+](=O)[O-])c1 (stereo unspecified),·,?,0.752µM*,?
